This excerpt belongs to a sample that is enriched for hits.
KDM5B inh: Primary screen for KDM5B Histone Demethylases FDH-coupled qHTS; KDM5B demethylase, FDH-coupled NADH fluorescence (FDH is formaldehyde dehydrogenase); actives 2.6% (n = 220,000); Potency, µM (top dose mostly 57.7 µM), actives largely listed as inhibitors; active means well fitted inhibition curve with a large enough effect; further: 0% is about no effect; nearly all actives have a fitted effect of over 70% in size
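qHTS format, multiple compound concentrations. Buffer 50 mM HEPES pH 7.5/0.01% Tween-20; 200 nM KDM5BΔAP final; 10 min compound preincubation; substrate-mix levels 12.5 µM peptide, 25 µM α-KG, 0.25 mM NAD⁺; 30 min RT; ΔRFU.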
The depositor's hits bear a star; i = inactive; ! = not confirmed by another sample. Potency means the concentration at half of the fitted maximal effect.

SMILES	KDM5B inh
CC(=O)N1C[C@@H]2CCCN3CCC[C@@H]([C@H]23)[C@H]1CCCC(=O)N1CCN(c2ccccc2)CC1	i
CCOC(=O)c1cnc(Nc2ccccc2OC)c2ccccc12	i
CCOCCCNC(=O)CCC1CCN(C(=O)c2ccccc2)CC1	i
CCc1ccccc1NC(=O)CN1CCN(Cc2csc(-c3ccc(Cl)cc3)n2)CC1	i
CCCn1c(=O)[nH]c(=O)c2c1nc(-c1cccc(OC)c1OC)n2CCN1CCOCC1	i
Cn1cc(CC(=O)N2CCCc3ncc(C(=O)NCc4ccccc4)cc32)c2ccccc21	i
O=C(NC1CC1)c1nc(-c2ccc(F)cc2)c2cnccn12	35µM*
CC1(C)CC(=O)C2=C(C1)NC(=O)C(C#N)C2c1ccccc1 (stereo not given)	i
NC(=O)CN1CCC(C(=O)NCCCc2csc(N)n2)CC1	i
Cn1c(=O)c2c(ncn2Cc2ccc(Cl)cc2Cl)n(C)c1=O	i
Cc1ccsc1C(=O)/C(C#N)=C\c1ccc(C(=O)O)cc1	i
Cc1noc([C@@H]2CN(Cc3ccncc3)C[C@H]2CO)n1	28µM*
Cc1cc(C)n2ncc(C(=O)NCc3cc4n(n3)CCN(C(=O)N(C)C)C4)c2n1	32µM*
Brc1ccc(-c2ccc(CNc3ncn[nH]3)o2)cc1	i
COCc1cc(=O)n(CC(=O)N2CCN(c3ccc(F)cc3)CC2)c(N2CCOCC2)n1	i
CCC(=O)N1CCC(C(NC(=O)c2ccccc2)C(=O)NCc2ccccc2)CC1 (stereo not given)	i
CNC(=O)N1CCC(Oc2ccccc2-c2nc(C3CC3)no2)C1 (stereo not given)	i
Cc1noc([C@@H]2CN(Cc3ccccc3C)C[C@H]2CO)n1	i
COc1cccc(NC(=O)N[C@H]2[C@H](O)[C@@H](N3CCN(c4ccccc4)CC3)[C@@H]3OC[C@H]2O3)c1	i
Cc1ccc(C)c(C(=O)N[C@@H]2CN(c3ncccn3)C[C@H]2CN(C)C)c1	22µM*
CC(=O)c1ccc(NC(=O)c2cc3ncccn3n2)cc1	i
Cc1ccc(CN2CC[C@@H]3CN(S(C)(=O)=O)[C@@H]3C2)c(C)c1	i
CC(NC(=O)c1ccc(SC(F)(F)F)cc1)c1ccncc1 (stereo not given)	i
COc1ncccc1-c1ncc2c(n1)OCCN(Cc1ccc(F)cc1F)C2=O	i
CC(C)Nc1nc(-c2ccc3c(c2)CCC(=O)N3)cs1	i
SMILES	KDM5B inh
CC(Sc1ccccn1)C(=O)NC(C)c1ccc(F)cc1 (stereo not given)	i
COc1cc(F)ccc1-c1cc2c(nc1-c1ccccc1)nc(C(=O)NCCN(C)C)n2C	32µM*
O=C(NCCc1ccco1)c1ccc(CN2C(=O)CSc3ncccc32)cc1	i
COC(=O)c1ccc(CNC(=O)COC(=O)Cc2ccc(Cl)cc2)cc1	i
COCCN1Cc2nc(Nc3ccc(C(F)(F)F)cc3)ccc2OCC1=O	25µM*
COc1ccc([S+](=O)([O-])c2nnn3c2nc(NC2CC2)c2ccccc23)cc1	89µM*
COc1ccccc1Oc1c(C)oc2cc(OCC(=O)Nc3cccc(O)c3)ccc2c1=O	i
Cc1cc(Br)cc(C)c1OC(C)C(=O)O (stereo not given)	i
COc1ccc(CN2CCc3nc(C(=O)Nc4cccnc4)oc3CC2)cc1OC	i
Fc1ccc(CN2CCn3c(nnc3C3CCCNC3)C2)cc1 (stereo not given)	25µM*!
CCOC(=O)N1CCN(Cc2cc(=O)oc3cc(C)ccc23)CC1	i
Cc1ccc(C(O)CNC(=O)c2ccc3c(c2)NC(=O)CS3)cc1 (stereo not given)	i
NC(=O)Cn1ccc2cc(OCC3CCN(C(=O)C4CC4)CC3)cnc21	35µM*
O=C(NCCc1nc2ccccc2[nH]1)c1cccc(N2CCCN(Cc3ccccc3)C2=O)c1	i
COc1ccc(NC(=O)c2ccc3c(c2)NC(C)(COc2ccccc2)CO3)cn1 (stereo not given)	32µM*
Cc1cnc2c(S(=O)(=O)NC(c3cccs3)C(C)C)cccc2c1 (stereo not given)	i
Nc1nccnc1C(=O)NCCc1c[nH]c2ccccc12	i
CCCN(CCC)c1nc(N)nc(Cl)n1	i
O=C(Nc1ccc([C@@H](O)[C@H]2COCC(=O)N2Cc2ncc[nH]2)cc1)C1CC1	i
O=C1CC(c2noc(-c3ccc(-c4ccccc4)cc3)n2)CN1c1ccc(F)cc1 (stereo not given)	32µM*
CC(=O)N1Cc2ccccc2CC2(CCCN(CC3CCCCC3)C2)C1 (stereo not given)	i
O=C(O)CNS(=O)(=O)c1ccc(Cl)s1	i
O=C(Nc1ncc(-c2ccccc2)c2c1OCC2)c1ccncc1	i
CC(C)NC(=O)c1ccc2c(c1)N(C(=O)c1ccc(F)cc1)CC2	i
O=C(NCc1cccs1)c1noc(-c2ccc(F)cc2)n1	i
SMILES	KDM5B inh
COc1ccc2[nH]c(C(=O)N3CCCCCNC(=O)[C@@H]4CCC[C@@H]43)cc2c1	28µM*
Cc1ccc(-n2c(SCC(=O)Nc3ccccc3Cl)nc3c(=O)[nH]cnc32)cc1	i
O=C(NC1CCCCC1)c1[nH]c2ccccc2c1Cl	i
O=C(NC1CCOC2(CCOCC2)C1)c1cnc2c(O)cccn2c1=O (stereo not given)	32µM*
CC1Cc2cc(-c3ccnc4ncnn34)ccc2O1 (stereo not given)	28µM*
CCc1ccc2[nH]c(C)c(CC(=O)NCc3ccc(C)o3)c2c1	i
CC1(C)C2CCC1(C(=O)Nc1ccccc1)C(=O)C2 (stereo not given)	i
CC1(NC(=O)CCc2ncc(-c3ccccc3)o2)CCS(=O)(=O)C1 (stereo not given)	i
CCC(CO)NS(=O)(=O)c1cc(-c2n[nH]c(=O)c3ccccc23)ccc1C (stereo not given)	i
COc1ccc(NC(=O)CCc2nc3c(C)nn(-c4ccc(C)cc4)c3n(C)c2=O)cc1	i
CCO[C@H]1CN(Cc2cnc(SCc3ccccc3)nc2)C[C@@H]1O	i
Cc1ccc(-c2csc(-c3nc(-c4ccc(C)cc4C)cs3)n2)cc1	i
Cn1cc2c3c(cccc31)CN(C(=O)Cc1ccccc1F)CC2	28µM*
CN1CCN(c2ccc3ncc(Nc4ccc(Cl)c(C(F)(F)F)c4)n3n2)CC1	32µM*
CCCCCCCn1c(SCC(N)=O)nc2c1c(=O)[nH]c(=O)n2C	i
COCC(=O)N1CCC(Oc2cnc3c(ccn3-c3cncnc3)c2)CC1	i
Cc1noc(C)c1-c1cc(-c2ccccc2F)cn2cncc12	35µM*
CCOc1ccc(-c2cc3c(=O)n(CCNC(=O)c4ccccc4)ccn3n2)cc1	i
Cc1ccc(N2N=C(c3ccccc3)CCC2=O)cc1	i
Cc1cc(C(F)(F)F)nn1CC(=O)NCC1Cn2cccc2C(=O)N1Cc1ccccc1 (stereo not given)	i
CCCOc1ccc(C(=O)CCC(=O)OCC(=O)Nc2c(C)cc(C)cc2Cl)cc1	i
Cn1cc(Nc2ccc(Cl)cc2)c2nc(CN3CC[S+](=O)([O-])CC3)cn2c1=O	28µM*

High-throughput results as filed in PubChem.
